Compound activity: PubChem, National Center for Advancing Translational Sciences (NCATS)
Most compounds without a hit are left out; they make up all but 2.2% or so of the library.
Vaccinia Venus – vaccinia inhibition (Venus reporter); hit rate 0.46% among 330,000; Vaccinia virus Venus reporter expression, fluorescence; Potency, µM (highest dose often 36.5 µM), actives largely listed as inhibitors; calls by dose curve; tested in A549 cells; further: nearly all actives have a fitted effect of over 30% in size
FMDV inh – blocks foot and mouth disease virus; Potency, µM (highest dose often 57.9 µM), most hits filed as inhibitors; hit rate 1.2% among 410,000; FMDV antiviral cell-based qHTS; AID 1159524; calls by dose curve; tested in HEK293T cells; further: read-out not given here; nearly all actives have a fitted effect of over 45% in size
Giardia FBPA inh – blocks Giardia fructose-bisphosphate aldolase activity; AID 2451; purified Giardia FBPA; Potency, µM (top dose mostly 59.6 µM), actives largely listed as inhibitors; hit rate 0.71% among 290,000; A8B2U2; active means well fitted inhibition curve with a large enough effect; inconclusive means small, poorly fitted or top-dose-only effect, or effect the other way; further: nearly all actives have a fitted effect of over 55% in size
Target sequence (A8B2U2 whole entry, looked up): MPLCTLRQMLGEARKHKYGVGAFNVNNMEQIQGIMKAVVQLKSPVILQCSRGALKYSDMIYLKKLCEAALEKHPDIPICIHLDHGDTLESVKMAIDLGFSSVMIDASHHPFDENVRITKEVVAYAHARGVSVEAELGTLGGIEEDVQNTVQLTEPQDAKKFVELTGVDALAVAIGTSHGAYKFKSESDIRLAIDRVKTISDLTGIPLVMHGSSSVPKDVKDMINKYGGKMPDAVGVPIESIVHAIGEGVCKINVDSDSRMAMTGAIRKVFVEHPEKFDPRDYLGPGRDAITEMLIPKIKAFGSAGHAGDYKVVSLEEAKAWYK
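40 nM FBPA preincubated 10 min at RT with compound (up to 57.5 uM final), then substrate plus GAPDH/TPI/NAD/arsenate coupling and diaphorase/resazurin added. Fluorescence read after 20 min at RT, 525/598 nm.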
VACV mCherry inh – vaccinia inhibition (mCherry reporter); Vaccinia virus mCherry reporter infection, fluorescence; hit rate 0.63% among 310,000; Potency, µM (doses to about 36.5 µM), usual class: inhibitors; calls by dose curve; tested in A549 cells; further: nearly all actives have a fitted effect of over 35% in size
Large screens that a line does not name were inactive; ! = repeats disagree.

Cc1oc(-c2ccc3c(c2)OCCO3)cc1C(=O)NCC(=O)O	FMDV inh 28µM
Cn1nc([N+](=O)[O-])nc1Sc1nnc(-c2ccccc2)o1	FMDV inh 22.4µM
O=C(C[N+]12CN3CN(CN(C3)C1)C2)c1ccc(Br)cc1	none (no result: FMDV inh, Giardia FBPA inh)
CC(C)(C)c1ccc(OCCCC(=O)NNC(=O)c2ccccc2O)cc1	Vaccinia Venus inconclusive, VACV mCherry inh 14µM (no result: Giardia FBPA inh)
CN(C)CCCN(C(=O)c1ccc([N+](=O)[O-])s1)c1nc2cc3c(cc2s1)OCCO3	none (no result: Vaccinia Venus, VACV mCherry inh)
Cc1c(C(=O)N(C)Cc2nccs2)sc2ncnc(NCC3CCCO3)c12 (configuration not stated)	none (no result: Giardia FBPA inh)
COc1ccccc1C1CN(Cc2cccnc2)Cc2ccccc2O1 (configuration not stated)	none (no result: Giardia FBPA inh)
CC(C)(C)S(=O)N1Cc2ccc(CO)cc2[C@@H]1CCO (some centres not stated)	FMDV inh 40µM (no result: Giardia FBPA inh)
COc1ccccc1C(C[N+](=O)[O-])c1c(N)n(C)c(=O)n(C)c1=O (configuration not stated)	FMDV inh 31.6µM (no result: Vaccinia Venus, VACV mCherry inh)
C=CC1=C(C)C2=Cc3c(C=C)c(C)c4[n]3[Sn+2][n]3c(c(C)c(CCC(=O)O)c3=CC3=NC(=C4)C(C)=C3CCC(=O)O)=CC1=N2	Giardia FBPA inh inconclusive (no result: Vaccinia Venus, VACV mCherry inh)
CC(=O)N(C1CC(C)C(C#N)(C#N)C1(C#N)C#N)N(C)C (configuration not stated)	FMDV inh inconclusive, VACV mCherry inh inconclusive
O=C(Nc1ccncc1)c1c(F)c(F)c(F)c(F)c1F	Vaccinia Venus inconclusive, FMDV inh inconclusive, VACV mCherry inh 6.31µM
COc1ccccc1-c1cc(C(F)(F)F)nc(S(=O)(=O)CCCC(=O)O)n1	FMDV inh 25µM (no result: Vaccinia Venus, VACV mCherry inh)
COc1ccc(F)cc1S(=O)(=O)N1CCC(C(N)=O)CC1	Vaccinia Venus 12.6µM, VACV mCherry inh inconclusive
CCCCNC1C(CC)C(CCC)C(C#N)(C#N)C1(C#N)C#N (configuration not stated)	FMDV inh 32µM (no result: VACV mCherry inh)
COc1ccc(C(=O)/C=C2/C(=O)Nc3ccccc32)c(OC)c1	Vaccinia Venus inconclusive, FMDV inh inconclusive, VACV mCherry inh inconclusive
COc1ccc(O)c(CN2CCC3(CCC(CNC(=O)c4ccco4)O3)CC2)c1 (configuration not stated)	none (no result: Giardia FBPA inh)
C[C@@H]1O[C@@H](O[C@H]2C[C@@H](O)[C@]3(CO)[C@@H]4C(CC[C@]3(O)C2)[C@@]2(O)CC[C@H](C3=CC(=O)OC3)[C@@]2(C)C[C@H]4O)[C@H](O)[C@H](O)[C@H]1O (some centres not stated)	FMDV inh inconclusive
CC(=O)Nc1ccc(Sc2ccc([N+](=O)[O-])o2)cc1	FMDV inh 35µM (no result: Giardia FBPA inh)
CCOc1ccc(C(=O)N/N=C(\c2ccccc2)c2ccccn2)cc1	Vaccinia Venus inconclusive, VACV mCherry inh 11.2µM
CCCCCCCCCCCCCCCCOCC(CO)OC(C)=O (configuration not stated)	none
COc1ccc(/C=C2\CCc3ccccc3C2=O)cc1O	Vaccinia Venus inconclusive, FMDV inh inconclusive, VACV mCherry inh 11µM
CCOc1cc(NC(=O)CCl)c(OCC)cc1NC(=O)CCl	FMDV inh inconclusive
CC(NC(=O)c1cccnc1)c1nnc2n1CCN(Cc1ccc(-c3ccccc3)cc1)CC2 (configuration not stated)	none (no result: Giardia FBPA inh)
NC[C@@H](O)c1ccc(O)c(O)c1	Giardia FBPA inh inconclusive
COc1ccccc1-c1nnc(NC(=O)CCS(=O)(=O)c2ccc(F)cc2)o1	Vaccinia Venus 4.5µM, VACV mCherry inh inconclusive (no result: Giardia FBPA inh)
CCCCC/C=C\C/C=C\C/C=C\C=C\C(=O)CCCC(=O)O	none (no result: Vaccinia Venus, FMDV inh, VACV mCherry inh)
COc1cc(-c2nc3ccccn3c2NCc2ccccc2)ccc1SC1CCCCC1	Vaccinia Venus inconclusive, FMDV inh 22µM, VACV mCherry inh inconclusive (no result: Giardia FBPA inh)
CCCCCCCCCn1c2c(c(=N)c3c1CCC3)CCC2	Vaccinia Venus inconclusive, FMDV inh 5.62µM, VACV mCherry inh inconclusive
O=C(CN(C1CCCCC1)S(=O)(=O)c1ccc(F)cc1)NCC1CCCO1 (configuration not stated)	Vaccinia Venus 11µM, VACV mCherry inh inconclusive (no result: Giardia FBPA inh)
CC(=O)/C=C/c1ccccc1Oc1c(F)c(F)nc(F)c1F	FMDV inh 31.6µM (no result: Vaccinia Venus, VACV mCherry inh)
COc1cccc2ccc(CN3CCC4(CC3)c3ccccc3[C@@H](NC(=O)c3ccccc3)[C@@H]4O)nc12	none (no result: Giardia FBPA inh)
COc1cc2c(cc1OC)CN(c1ccc([N+](=O)[O-])cc1Cl)CC2	FMDV inh inconclusive
CCOc1ccc(N(C)S(=O)(=O)c2cc(-c3cc(C)no3)ccc2CC)cc1	FMDV inh 18µM (no result: Giardia FBPA inh)
O=C(COC(=O)c1ccc[nH]c1=O)Nc1ccc(N2CCCCC2)cc1	FMDV inh 2.51µM (no result: Vaccinia Venus, Giardia FBPA inh, VACV mCherry inh)
CCN(c1ccccc1)S(=O)(=O)c1cc(C(=O)Nc2cccc(Cl)c2)ccc1F	Vaccinia Venus inconclusive, FMDV inh 20µM, VACV mCherry inh inconclusive
CCC(C)Nc1nc(C)nc2c1oc1ccccc12 (configuration not stated)	FMDV inh inconclusive (no result: Vaccinia Venus, VACV mCherry inh)
CCOC(=O)C1CCCN(C(=O)c2cnn(-c3nccc(-c4cc(C)sc4C)n3)c2C)C1 (configuration not stated)	none (no result: Giardia FBPA inh)
CCOc1ccc(N(C)S(=O)(=O)c2cc(-c3cc(C)no3)ccc2OC)cc1	none
O=[N+]([O-])c1ccc2c(c1)C=C/C2=C/c1ccccc1	none (no result: FMDV inh, Giardia FBPA inh)
Cc1ccc2oc(-c3ccc(C)c(NC(=O)COc4ccccc4C)c3)nc2c1	none (no result: FMDV inh, Giardia FBPA inh)
CCOc1ccccc1N1CSC2=C(C#N)C(c3c(OC)ccc4ccccc34)CC(=O)N2C1 (configuration not stated)	Giardia FBPA inh 6.29µM, VACV mCherry inh inconclusive
CCOC(=O)C1(Cc2cccc(OC)c2)CCN(Cc2cccc(OC)c2O)CC1	FMDV inh 25µM
CSc1nnc(CNC(=O)c2c(-c3ccccc3)noc2C)n1-c1ccc(F)cc1	none (no result: Giardia FBPA inh)
CCOc1ccc(S(=O)(=O)N2CCCC(C(=O)N3CCN(c4ccccc4)CC3)C2)cc1 (configuration not stated)	FMDV inh 28.2µM (no result: Giardia FBPA inh)
CC(=O)c1cccc(NC(=O)c2ccc(N(Cc3ccccc3)S(C)(=O)=O)cc2)c1	FMDV inh 32µM (no result: Vaccinia Venus, VACV mCherry inh)
C(=C\c1ccccc1)/CN1CCN(c2ncnc3c2oc2ccccc23)CC1	FMDV inh 20µM (no result: Vaccinia Venus, VACV mCherry inh)
COc1cc2c(cc1OC)C(c1cc(Br)ccc1F)N(C(=O)CCl)CC2 (configuration not stated)	Vaccinia Venus inconclusive, FMDV inh 28.2µM, VACV mCherry inh inconclusive
Cc1cc2c(cc1C)N(C(=O)CCl)CC(=O)N2	Vaccinia Venus inconclusive, FMDV inh 39.8µM (no result: Giardia FBPA inh)
COc1ccccc1CNC(=O)CCC1N=C2c3ccccc3N=C(SCc3cccc(Cl)c3)N2C1=O (configuration not stated)	Vaccinia Venus inconclusive, VACV mCherry inh 3.98µM (no result: Giardia FBPA inh)
CCOC(=O)C1(Cc2cccc(OC)c2)CCN(Cc2ccccc2OC)CC1	FMDV inh inconclusive
Cc1cc(=O)oc2cc(NC(=O)[C@H](CCCCN)NC(=O)[C@H](CC3CCCCC3)NC(=O)OCC3c4ccccc4-c4ccccc43)ccc12	none (no result: Vaccinia Venus, FMDV inh, VACV mCherry inh)
NCCCN(Cc1ccc(Cl)c(Cl)c1)c1ccc(Br)cn1	Vaccinia Venus inconclusive (no result: FMDV inh, Giardia FBPA inh)
COc1ccc(OCCSc2nnc(CCNC(=O)c3ccc(Cl)c(Cl)c3)n2C)cc1	FMDV inh inconclusive (no result: Vaccinia Venus, VACV mCherry inh)
COCC(=O)Nc1cc(C(=O)N2CCc3sccc3C2)c2c(c1)nc(-c1ccncc1)n2C	none (no result: Giardia FBPA inh)
